Source: PubChem BioAssay AID651593 (National Center for Advancing Translational Sciences (NCATS), 2012)
Hit rate of the full screen: of about 1,100 compounds, about 860 (78%) were called active. Not shown: some 19% with an inconclusive outcome. Calls come from the whole dose curve; as a rule, active = well fitted activation curve with a large enough effect; inconclusive = small, poorly fitted or top-dose-only effect; inactive = flat fitted curve, though single readings scatter. The set was probably picked from earlier hits. The list shows a part of the results.

Experiment: qHTS of Nrf2 Activators: Hit Validation in Primary Assay; note: nearly all actives have a fitted effect of over 70% in size
Settings: Nrf2/ARE reporter cell assay; Potency: activation; series mostly up to 46.1 µM
In short: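 Luminescence from Steady-Glo lysis reagent, read after 30 min, reported ARE-luciferase activity in AREc32_fluc stable cells. Compounds were tested at several concentrations, incubated 24 h at 37 °C with 5% CO2 following overnight seeding.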
Potency is the fitted concentration of half-maximal effect.

Potency, active:
Cc1nc([N+](=O)[O-])c(Br)n1Cc1ccccc1 20.6 µM, Cc1ccc(S(=O)(=O)c2nc(S(C)(=O)=O)sc2N2CCCCC2C)cc1 (centres undefined) 2.06 µM, COc1ccc(NC(=O)CSc2ccc(-c3ccco3)nn2)cc1OC 5.17 µM, CCOc1cc(/C=C/c2ccc3cccc([N+](=O)[O-])c3n2)cc(Cl)c1O 0.517 µM, Cn1c(SCC(=O)N/N=C/C=C\c2ccccc2[N+](=O)[O-])nc2ccccc21 0.366 µM, Cc1cc(NC(=O)CC(C)(C)C)nc2c1c(=O)oc1ccccc12 3.66 µM, c1ccc(C2=Nn3c(nnc3-c3ccco3)SC2)cc1 1.84 µM, O=C(NC(=S)Nc1cc(C(F)(F)F)ccc1Cl)c1ccccc1 2.91 µM, Cn1ccsc1=NC(=O)c1ccc([N+](=O)[O-])o1 5.17 µM, Cc1nn(-c2cccc(C(F)(F)F)c2)c(=O)c2ccccc12 3.66 µM, CSc1ccccc1NC(=O)COC(=O)/C=C/c1ccco1 1.16 µM, O=C1Nc2ccccc2/C1=C/c1ccccc1Cl 2.31 µM, C/C(=N\NC(=O)CSc1nc2ccccc2s1)c1ccco1 5.17 µM, O=C(CSc1nc2cc(Cl)ccc2s1)c1ccco1 1.84 µM, Cc1ccc([N+](=O)[O-])cc1NC(=S)NC(=O)c1ccco1 4.11 µM, COc1ccc(-c2cc3ccccc3c(=O)o2)cc1 4.61 µM, CNC(=O)C1CCN(S(=O)(=O)c2c(C)noc2/C=C/c2ccccc2F)CC1 9.2 µM, CS(=O)(=O)c1nc(S(=O)(=O)c2ccc(Cl)cc2)c(N2CCN(CCO)CC2)s1 8.2 µM, O=C(/C=C/c1ccc(-c2ccccc2[N+](=O)[O-])o1)c1ccc(Br)cc1 1.84 µM, O=c1oc2ccccc2cc1-c1csc(Nc2ccc(O)cc2)n1 4.61 µM, c1ccc(-c2cc3c(ccc4nonc43)nn2)cc1 7.31 µM, Brc1cc(Cc2nnc(-c3ccccc3)o2)c(Br)s1 8.2 µM, O=[N+]([O-])c1ccc(Cl)cc1N/N=C/c1ccncc1 0.731 µM, C=CCn1c(=NC(=O)c2cc(Cl)sc2Cl)sc2cc(S(N)(=O)=O)ccc21 2.31 µM
